This passage reports activity change, negative = inhibition results from PubChem BioAssay AID1259400 (National Center for Advancing Translational Sciences (NCATS), 2018).

Molecules are shown by their SMILES. About 2,100 (0.6%) of roughly 350,000 compounds were called active. Inconclusive results (about 1%) are left out. What follows is part of a selection rich in actives, with near analogues and random picks from the rest. Unmarked numbers belong to inactive results.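 Rule for the calls: active = activity change of -60% or lower, but not beyond a set lower limit; inconclusive = change between -60% and -40%, or beyond the set limit; inactive = change above -40%.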
% is set by controls: 0 for no effect and ±100 for the full control effect.

Sequence of Relaxin receptor 1 (Homo sapiens) (Q9HBX9 whole entry, looked up): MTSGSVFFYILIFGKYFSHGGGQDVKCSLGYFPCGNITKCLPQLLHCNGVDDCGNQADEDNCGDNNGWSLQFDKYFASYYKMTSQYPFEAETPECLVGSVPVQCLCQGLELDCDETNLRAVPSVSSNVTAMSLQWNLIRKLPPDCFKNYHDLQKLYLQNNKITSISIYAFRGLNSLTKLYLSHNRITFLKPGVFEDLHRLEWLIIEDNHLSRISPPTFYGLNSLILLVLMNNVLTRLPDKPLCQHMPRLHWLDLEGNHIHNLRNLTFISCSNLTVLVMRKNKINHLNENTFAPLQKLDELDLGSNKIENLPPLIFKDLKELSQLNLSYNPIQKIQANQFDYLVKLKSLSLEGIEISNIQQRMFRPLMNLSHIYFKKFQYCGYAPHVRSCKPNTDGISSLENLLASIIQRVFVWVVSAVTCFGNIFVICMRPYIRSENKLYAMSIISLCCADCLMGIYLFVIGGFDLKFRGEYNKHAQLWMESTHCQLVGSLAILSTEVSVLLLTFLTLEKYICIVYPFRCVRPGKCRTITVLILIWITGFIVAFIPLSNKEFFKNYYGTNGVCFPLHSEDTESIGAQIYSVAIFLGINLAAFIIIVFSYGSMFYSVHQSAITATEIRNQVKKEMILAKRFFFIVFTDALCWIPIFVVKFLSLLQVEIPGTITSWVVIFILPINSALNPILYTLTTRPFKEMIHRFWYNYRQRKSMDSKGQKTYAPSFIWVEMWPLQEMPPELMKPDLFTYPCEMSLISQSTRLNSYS

This assay addresses Relaxin receptor 1 (Homo sapiens) (UniProt Q9HBX9). The experiment in a line: qHTS Assay for Antagonists of the Relaxin Receptor RXFP1. Conditions: HEK293-RXFP1, relaxin-stimulated cAMP HTRF, 30 min; at 57.5 µM; active compounds read low. (qHTS replaces the single test concentration by a dilution series.)
In the case of `Cc1cc(O)c(C(c2ccccc2)N2CCN(c3ccccc3F)CC2)c(=O)n1Cc1ccco1` (stereo not given), the activity change, negative = inhibition was -24.2%. Next, `Cc1ccc(CN(C(=O)COc2ccc(Cl)cc2C)C2CCS(=O)(=O)C2)o1` (stereo not given): -6.16%; `CC(=O)C1=C(C)NC(C)=C(C(C)=O)C1c1cn(-c2ccccc2)nc1-c1cccs1`: -18.3%.

As for `CCCSc1ncc(Cl)c(C(=O)Nc2c(C(=O)Nc3ccccc3)oc3ccccc23)n1`, the activity change, negative = inhibition was 4.58%. Under `O=C(NNC(=O)c1ccc(-c2ccccc2)cc1)Nc1ccccc1` stands -86.2% (active). Next, `CN1C(=O)c2ccccc2Sc2ccc(NC(=O)Cc3ccc(Cl)cc3)cc21`: -36%; `O=C1CSc2ccc(C(=O)NCc3ccccn3)cc2N1`: 5.23%; `Cn1cccc1/C=C1\SC(=S)N(NC(=O)c2ccc(Cl)cc2)C1=O`: -8.62%. Under `O=C(CC1N=C2c3ccccc3N=C(SCc3ccc(F)cc3)N2C1=O)NCc1cccs1` (stereo not given) stands -7.63%; under `Cc1c(NC(=O)Cc2ccccc2)cccc1-c1nc2cccnc2s1`, 5.77%.

With `CC(CCCc1ccccc1)NC(=O)c1nn(-c2ccc(Cl)cc2)nc1CO` (stereo not given), the activity change, negative = inhibition is -85.1% (active). Under `CCOc1cccc2c1N[C@@H](c1ccc(C(=O)O)cc1)[C@H]1CC=C[C@@H]21` stands -4.8%; under `COc1cccc(C(=O)NC(=O)Nc2ccc(-c3cc(C(F)(F)F)nn3-c3ccccc3)cc2)c1`, -5.11%. Under `O=C(OC12CC3CC(CC(C3)C1)C2)c1ccc(NCc2cc(O)ccc2O)cc1` stands -37.9%. Next, `Cn1cccc1/C=C1\SC(=O)N(CC(=O)Nc2ccc(F)cc2)C1=O`: -75.7% (active); `COc1ccc(CCNC(=O)c2ccc3c(c2)nc(C)n3-c2ccc(Br)cc2)cc1OC`: -27.1%; `CCOc1ccc(-c2cc3c(=O)n(CC(=O)NCc4ccc(OC)cc4)ccn3n2)cc1`: 4.95%. For `CC(OC(=O)CN1C(=O)c2ccccc2C1=O)C(=O)c1ccccc1` (stereo not given), the activity change, negative = inhibition is 6.31%. Under `COc1cccc(/C=C2\SC(=S)N(CCCC(=O)N3CCOCC3)C2=O)c1` stands 9.2%; under `Cc1ccc(C)c(Cn2c(C(=O)O)c(CNCc3cccs3)c3ccccc32)c1`, -81.9% (active). Under `CN1CCN(c2oc(-c3ccc(COc4ccc(Cl)cc4)o3)nc2C#N)CC1` stands -10.5%; under `CC1(C)CC(=O)C=C(N2CCOCC2)C1`, -12.6%. `O=C(CN1CCSc2ccccc21)N1CCN(c2ccccc2)CC1`: the activity change, negative = inhibition was -6.69%. Turning to `Cc1cc(C)n2nc(SCC(N)=O)nc2n1`, the activity change, negative = inhibition was -10.1%. Under `O=C(Nc1cccc(Cl)c1)c1csnn1` stands -3.98%; under `O=C(CSc1nnc(-c2ccncc2)o1)Nc1cccc(Cl)c1`, -1.48%; under `CCN(CC)c1cc(NC2CCCCC2)c2c3c(onc13)-c1ccccc1C2=O`, -18.9%. `COc1cccc(Cn2c(SCc3ccc(C(=O)N4CCC(C)CC4)cc3)nc3ccncc32)c1`: the activity change, negative = inhibition is 0.54%.

Turning to `O=S(=O)(NCC(c1ccccc1)N1CCc2ccccc21)c1ccccc1` (stereo not given), the activity change, negative = inhibition is -18.8%.

As to `O=C(CSc1nccn1-c1ccc(F)cc1)Nc1cccc2ccccc12`, the activity change, negative = inhibition was 1.1%.

`CC(=O)c1ccc(NC(=O)CSc2c(C(C)C)cnc3c2c(=O)n(C)c(=O)n3C)cc1`: the activity change, negative = inhibition was 3.09%. Next, `CC(C)(C)NCc1cc(Br)ccc1OC1CCCC1`: -6.03%.

`NNc1nc2c(Cl)cccc2s1`: the activity change, negative = inhibition is -80.1% (active). Next, `O=C(CSc1oc(-c2ccc(F)cc2)nc1S(=O)(=O)c1ccc(Br)cc1)NC1CCCCC1`: -5.96%; `Cc1ccc(-c2nc(S(=O)(=O)c3ccc(C)cc3)c(N3CCCCCC3)o2)cc1`: 2.42%; `CCCc1cc(=O)n2[nH]c(NCc3ccc(CC)cc3)nc2n1`: -11.6%. Next, `O=C(O)c1ccc(N/N=C/c2cn(-c3ccccc3)nc2-c2cccs2)cc1`: -105% (active). Under `COc1ccc(N2CCN(C(=O)CCSCc3ccccc3F)CC2)cc1` stands -7.15%; under `NCC[C@H](O)C(=O)N[C@@H]1C[C@H](N)[C@@H](O[C@H]2O[C@H](CN)[C@@H](O)[C@H](O)[C@@H]2O)[C@H](O)[C@@H]1O[C@H]1O[C@H](CO)[C@@H](O)[C@H](N)[C@@H]1O`, -6.65%; under `O=C(COC(=O)c1ccc(Oc2ccccc2)cc1)Nc1nnc(-c2ccccc2)o1`, -76.2% (active).

For the compound `Cc1ccc(CNC(=O)CCC(=O)N2Cc3ccccc3Oc3ncccc32)cc1`, the activity change, negative = inhibition is 0.223%.

As for `Oc1ccc(/C=N/Nc2ccc(C(F)(F)F)cn2)cc1O`, the activity change, negative = inhibition was -72.1% (active). Next, `CCOC(=O)c1[nH]c(C)c(CCC(=O)N2CCN(c3ccccc3)CC2)c1C`: -8.52%; `N#CCSc1nc2c(c(=O)n1Cc1ccccc1)C1(CCCC1)Cc1ccccc1-2`: -9.93%. Next, `Cc1ccc(SCc2c(C(=O)N/N=C/c3cccnc3)nnn2-c2nonc2N)cc1`: -106% (active); `CN(C)c1cccc(C(=O)Nc2nc3ccc(S(=O)(=O)NC(C)(C)C)cc3s2)c1`: 1.26%. Under `O=C(CCOc1ccccc1)N(Cc1cccnc1)c1nc2ccc(Cl)cc2s1` stands 0.968%; under `CCOc1ccc(-c2nonc2NC(=O)c2oc3ccc(C)cc3c2C)cc1OCC`, 6.02%; under `O=C(N/N=C\c1cc2c(cc1Cl)OCO2)c1ccc(Br)s1`, 5.05%. As for `Cc1ccc(Cl)cc1N1CCN(C(=O)c2cccn3c(=O)c4cc(Cl)ccc4nc23)CC1`, the activity change, negative = inhibition was 3.52%.

`Cc1ccc(Nc2c(-c3ccc(N(C)C)cc3)nc3nc[nH]n23)cc1`: the activity change, negative = inhibition was -4.77%. Next, `COc1ccc(Cl)cc1N(CC(=O)N/N=C/c1ccc(OCC(N)=O)cc1)S(C)(=O)=O`: -77.6% (active); `CCN(C(=O)CN1C(=O)/C(=C/c2ccc(F)cc2)SC1=S)C1CCS(=O)(=O)C1` (stereo not given): 5.31%. Next, `O=C(NC1CC1)c1ccc(-c2ccccc2)cc1`: -5.32%; `Fc1cnc(N2CCOCC2)nc1NCc1ccccc1`: 11.7%.
